These results are taken from PubChem BioAssay AID1520 (The Scripps Research Institute Molecular Screening Center, 2009).

Structures are written as SMILES. Some of the results follow. Activity calls are given as the source filed them.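 Rule for the calls: active = cell growth inhibition above the hit limit set in the earlier mutant JAK2 cell screen (cut at about 27% in these data); inactive = the rest.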

The assay can be described thus: growth loss in parental Ba/F3 cells – cell-based, murine pro-B, CellTiter-Glo luminescence, counter-screen for JAK2V617F inhibitor project (AID 1520).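 Note: plate controls were DMSO-treated cells for no effect and JAK Inhibitor I control wells for full effect.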 To be noted: Ba/F3 parental viability, at 5.6 µM, active compounds read high.

In general, inhibition refers to the change of the read-out against control, counted positive when it falls. Regarding `CN(C)CC1Oc2ccccc2OC1(O)c1ccccc1` (stereo unspecified), the inhibition was 34.6% (active).
